PP5 inh – PP5 phosphatase inhibitors, primary screen, biochemical, fluorescence | Serine/threonine-protein phosphatase 5 (Homo sapiens), P53041 | purified PP5c, OMFP substrate fluorescence | inhibition, % at 6.7 µM | 320,000 compounds, 0.18% hits | AID 1987, 2009;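 active = inhibition above the campaign's mean inhibition across all tested compounds plus 3 SD, cut at about 9.5% in these data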
CSC inhib – cancer stem cell viability inhibitors, primary screen, luminescence. 300,000 compounds, 1.1% hits. inhibition, % at 7.5 µM. cancer stem cell-like cells viability; in the data active = inhibition above about 75%; tested in HMLE shEcad cells
Mdm2-MdmX inh – inhibitors of human Mdm2-MdmX association, primary screen, cell-based, luminescence, split luciferase, SaOS-2, uHTS; Protein Mdm4 (Homo sapiens) + E3 ubiquitin-protein ligase Mdm2 (Homo sapiens), …; SaOS-2 split-luciferase Mdm2/MdmX complementation; inhibition, % at 8 µM; 330,000 compounds, 3% hits; AID 485346, 2010;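 active = inhibition of at least 50% at 8 µM in the primary screen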
Beta cell apopt – inhibitors of cytokine-induced beta cell apoptosis, primary screen, luminescence; INS-1E cytokine-induced death, ATP luminescence, 48 h; percent of positive-control rescue, neutral wells zero; protection from apoptosis, % (concentration not given with the values); 300,000 compounds, 0.8% hits; AID 435005, 2010;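 active = Every replicate reaches about 75%, or at least half do and their mean reaches it too, limit read from the data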;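 also: higher means more ATP so stronger rescue from cytokine killing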
PP1 inh – PP1-alpha phosphatase inhibitors, primary screen, counter-screen for PP5 inhibitor project, biochemical, fluorescence, OMFP substrate, single point; purified PP1alpha; AID 2235, 2010; inhibition, % at 6.7 µM; 320,000 compounds, 0.9% hits;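 active = inhibition above the mean inhibition of all tested compounds plus 3 SD, computed separately for each screening campaign, cut at about 15% in these data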
Target sequence (P62136 whole entry, looked up): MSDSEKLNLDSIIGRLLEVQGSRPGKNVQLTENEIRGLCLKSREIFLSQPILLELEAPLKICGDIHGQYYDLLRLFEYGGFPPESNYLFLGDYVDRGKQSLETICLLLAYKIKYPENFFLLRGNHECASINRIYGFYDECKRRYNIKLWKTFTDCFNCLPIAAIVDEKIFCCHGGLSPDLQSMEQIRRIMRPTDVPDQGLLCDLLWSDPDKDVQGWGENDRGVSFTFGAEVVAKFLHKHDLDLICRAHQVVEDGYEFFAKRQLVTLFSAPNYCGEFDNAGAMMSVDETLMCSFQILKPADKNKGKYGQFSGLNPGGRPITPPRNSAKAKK
Calb FLC – C. albicans growth inhibition with fluconazole, primary screen, CaCi-2 strain, Alamar Blue fluorescence; growth inhibition, % (concentration not given with the values); 300,000 compounds, 0.57% hits; C. albicans CaCi-2 (fluconazole-resistant clinical isolate) + fluconazole, 48 h;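 active = growth inhibition above about 58% in most replicates, limit read from the data, passing the limit was not always enough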;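 also: all wells also contain fluconazole at 8 µg/ml as a sub-toxic cotreatment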
Mdm2 MdmX conf – Mdm2-MdmX complex disruptors, retested hits, confirmation, luminescence, single concentration; shares compounds with Mdm2-MdmX inh; Mdm2-MdmX binding, luminescent assay; inhibition, % at 8 µM; 10,000 compounds, 55% hits; in the data active = inhibition above about 40%
Full FLuc ctr – full-length luciferase signal inhibition, confirmation, counter-screen for Mdm2/MdmX interaction inhibitor project, cell-based, single concentration, SaOS-2; inhibition, % at 8 µM; AID 504607, 2011; SaOS-2 full-length luciferase counterscreen, luminescence; 6,200 compounds, 77% hits; shares compounds with Mdm2-MdmX inh;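 active = mean inhibition at 8 µM reaching about 37%, which flags the compound as non-specific, limit read from the data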;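 also: p53-null SaOS-2 cells with luciferase driven by a doxycycline-inducible promoter; compound on cells about two nights before reading with doxycycline added after day one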
Each line names hits and unclear results; the compound was inactive in the other large screens (follow-up assays come after a bar, where shown). Sampled rows, rich in hits. Any-hit rate of the full collection: about 4.9%.

O=C(Cc1cccs1)Nc1nc2c(s1)CCCC2	Mdm2-MdmX inh 56 | Mdm2 MdmX conf 47 | Full FLuc ctr 90
Cc1sc(NC(=O)c2cc(-c3ccc(Cl)cc3)nc3ccccc23)c(C(N)=O)c1C	Mdm2-MdmX inh 73 | Mdm2 MdmX conf inactive | Full FLuc ctr 76
Cc1nc(Nc2nc3c(c(=O)[nH]2)CCC3)nc2ccccc12	Mdm2-MdmX inh 65 | Mdm2 MdmX conf 88 | Full FLuc ctr inactive
O=C(CN1C(=O)S/C(=C\C=C\c2ccccc2)C1=O)Nc1cccc(O)c1	CSC inhib 93, Mdm2-MdmX inh 99, Calb FLC inconclusive | Mdm2 MdmX conf inactive
Clc1ccc(Nc2ncnc3ccc(Br)cc23)cc1	CSC inhib inconclusive, Mdm2-MdmX inh 77.3 | Mdm2 MdmX conf 60.8 | Full FLuc ctr 36.9
C/C(=N\NC(=O)c1nnn(-c2nonc2N)c1CN1CCCCC1)c1ccccc1O	CSC inhib 81, Mdm2-MdmX inh 51 | Mdm2 MdmX conf 47 | Full FLuc ctr 44
O=C(COc1ccccc1-c1ccccc1)NCc1cccc(Cl)c1	none
CCCCOc1ccc(C(=O)C(CN2CCOCC2)c2ccccc2)cc1 (stereo not drawn)	CSC inhib 111, Mdm2-MdmX inh 94 | Mdm2 MdmX conf 74 | Full FLuc ctr inactive
O=C(CCNC(=O)c1ccco1)Nc1ccc(SC(F)F)cc1	none
CCOC(=O)c1ccc(NC(=O)c2c(N)n(C)c(=O)n(C)c2=O)cc1	Mdm2-MdmX inh 85 | Mdm2 MdmX conf inactive
CCC(C)[C@H]1COCCS(=O)(=O)N1Cc1ccc(Cl)cc1Cl (stereo partly drawn)	none
N#Cc1c(Nc2ccccc2)sc(C(=O)c2ccccc2)c1N	none
CCc1ccc(NC(=O)CS(=O)CC(=O)Nc2ccc(-n3cnnn3)c(C)c2)cc1 (stereo not drawn)	none (no result: Beta cell apopt)
COC(=O)c1c(N)sc(C(=O)NCCc2ccccc2)c1C	Mdm2-MdmX inh 64.6 (no result: PP5 inh, PP1 inh) | Mdm2 MdmX conf 59.4 | Full FLuc ctr 73.1
N#Cc1ccc(NC(=O)CCc2ccc(S(=O)(=O)N3CCOCC3)cc2)cc1	none
COc1cc(C(=O)Oc2ccccc2/C=N/NC(=O)c2ccc(Cl)cc2)cc(OC)c1OC	none (no result: Beta cell apopt)
Cc1cccc(C(=O)Nc2ccccc2SCC2CSc3nc4ccccc4c(=O)n32)c1 (stereo not drawn)	Mdm2-MdmX inh 63 (no result: Beta cell apopt) | Mdm2 MdmX conf 44 | Full FLuc ctr 107
C=C(C)[C@@H]1CC[C@]2(C(=O)O)CC[C@]3(C)C(CCC4[C@@]5(C)CC[C@H](O)C(C)(C)C5CC[C@]43C)C12 (stereo partly drawn)	CSC inhib 94, Mdm2-MdmX inh 94 | Mdm2 MdmX conf inactive
N#Cc1c(NC(=O)CSc2ccccn2)oc(-c2ccccc2)c1-c1ccccc1	none
Cc1c(NC(=O)C2CCCCC2)cc(C(=O)N2CCOCC2)cc1[N+](=O)[O-]	none
Cc1ccc(N(Cc2ccco2)C(=O)c2ccc(N3CCCCC3)c([N+](=O)[O-])c2)cc1	Mdm2-MdmX inh 53.9 | Mdm2 MdmX conf inactive
O=C(N/N=C/c1cc(Br)cc(Cl)c1O)c1ccc2c(c1)OCO2	Mdm2-MdmX inh 50.3, Beta cell apopt 94.1, Calb FLC 93.9 | Mdm2 MdmX conf 59.3 | Full FLuc ctr 53.4
Clc1cccc(Nc2ncnc3ccc(Br)cc23)c1	Mdm2-MdmX inh 73.5 | Mdm2 MdmX conf 43.4 | Full FLuc ctr inactive
CC(C)c1nnc(NC(=O)c2nc(S(=O)(=O)Cc3ccccc3F)ncc2Cl)s1	CSC inhib 102, Mdm2-MdmX inh 97 | Mdm2 MdmX conf 46 | Full FLuc ctr inactive
Cc1ccccc1OCC(=O)Nc1nc(-c2ccncc2)cs1	none (no result: Calb FLC)
CC1CC(C)CN(C(=O)COC(=O)c2ccc3ccccc3n2)C1 (stereo not drawn)	none (no result: Calb FLC)
Cc1sc2ncnc(SCC(=O)N3CCC(c4noc5ccc(F)cc45)CC3)c2c1C	none
COc1cc(/C=N/NC(=O)Cc2cccs2)c([N+](=O)[O-])cc1OC	none (no result: Beta cell apopt)
CNCc1ccccc1Sc1cc(O)ccc1O	Mdm2-MdmX inh 91 (no result: CSC inhib, Calb FLC) | Mdm2 MdmX conf inactive
Cc1cccc(C)c1NC(=O)CN1C(=O)NC(C)(CCc2ccccc2)C1=O (stereo not drawn)	none
O=C(Nc1cccc([N+](=O)[O-])c1)c1cccc(C(=O)Nc2cccc([N+](=O)[O-])c2)c1	Mdm2-MdmX inh 76.1 | Mdm2 MdmX conf 44.6 | Full FLuc ctr 71.4
O=C(NCCC(=O)N1CCN(c2ccccn2)CC1)c1ccc([N+](=O)[O-])cc1	none (no result: PP5 inh, PP1 inh, Calb FLC)
CCOC(=O)c1c(S(=O)(=O)N2CCCCC2C)c(C)n(C)c1C (stereo not drawn)	none
O=S(=O)(c1ccc(F)cc1)c1snnc1-c1ccccc1	none (no result: Mdm2-MdmX inh)
Cc1c(O)ccc(/C=N/Nc2nc(-c3cccnc3)nc3ccccc23)c1O	Mdm2-MdmX inh 65.6 | Mdm2 MdmX conf 58.7 | Full FLuc ctr 69.6
Cc1cc(C)c(C)c(S(=O)(=O)NC(C(=O)NCCc2ccco2)C(C)C)c1C (stereo not drawn)	none (no result: Calb FLC)
CCN(CC)S(=O)(=O)c1cc(NC(=O)C2CCN(c3ncnc4sc(C)c(C)c34)CC2)ccc1Cl	Mdm2-MdmX inh 90 | Mdm2 MdmX conf 60 | Full FLuc ctr 49
Clc1ccc(CSc2nnc(-c3ccncc3)s2)cc1	none
COc1ccc(Nc2ncnc3ccccc23)cc1	none (no result: Beta cell apopt)
COc1ccc(-n2nc(C(=O)NCc3ccco3)c3c4ccccc4n(C)c3c2=O)cc1Cl	Mdm2-MdmX inh 57.3 | Mdm2 MdmX conf inactive
CCOc1ccc(/C=C2\SC(=S)NC2=O)cc1OC	none
Cc1nnc(SCC(=O)Nc2ccc(N3CCN(S(C)(=O)=O)CC3)cc2)o1	Calb FLC inconclusive (no result: CSC inhib)
Cc1cc(C(=O)NNc2c(Cl)cccc2Cl)n(C(C)(C)C)n1	none
O=C(Nc1ccccc1SCC1CSc2nc3ccccc3c(=O)n21)c1ccccc1Cl (stereo not drawn)	none
OCCC1CN(Cc2ccc(Oc3ncccn3)cc2)CCN1Cc1ccc(F)c(F)c1 (stereo not drawn)	none
O=C(N/N=C/c1c(O)ccc2ccccc12)c1cccc(C(F)(F)F)c1	Mdm2-MdmX inh 74.2, Calb FLC 89.8 (no result: CSC inhib, Beta cell apopt) | Mdm2 MdmX conf 81.2 | Full FLuc ctr inactive
Cc1cccc(N/N=C(\C(N)=O)C2=NC(C)(C)Cc3ccccc32)c1	CSC inhib 76.3, Mdm2-MdmX inh 58.5 | Mdm2 MdmX conf inactive
COC(=O)c1c(-c2ccccc2)csc1NC(=O)c1c(-c2ccccc2)noc1C	Mdm2-MdmX inh 97 | Mdm2 MdmX conf 95 | Full FLuc ctr 53
Cc1ccc(-c2ccc(/C=C3\C(=O)ON=C3c3ccccc3)o2)c([N+](=O)[O-])c1	Mdm2-MdmX inh 82, Beta cell apopt 92, PP1 inh 17 | Mdm2 MdmX conf inactive
Cn1c(=O)c2[nH]c(N3CCN(c4ccccc4)CC3)nc2n(C)c1=O	Mdm2-MdmX inh 67 | Mdm2 MdmX conf inactive | Full FLuc ctr 67

Screens from PubChem BioAssay.
